The results in this text go back to ChEMBL document CHEMBL1961873, “Compounds: GSK PKIS; Assays: Nanosyn kinase panel” (2012).

The target of assay [1] is Serine/threonine-protein kinase pim-2 (Homo sapiens) (UniProt Q9P1W9). The conditions noted are these: at 1 µM.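 Note: each value is a mean of the inhibition measurements against the kinase.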
The target in assay [2] is Serine/threonine-protein kinase pim-3 (Homo sapiens) (UniProt Q86V86). The conditions noted are these: at 0.1 µM.
The target is the same in assay [3]. As to conditions: at 1 µM.
Assay [4] concerns the target T1, MAP kinase-activated protein kinase 5 (Homo sapiens) (UniProt Q8IW41).
T1 sequence (whole entry): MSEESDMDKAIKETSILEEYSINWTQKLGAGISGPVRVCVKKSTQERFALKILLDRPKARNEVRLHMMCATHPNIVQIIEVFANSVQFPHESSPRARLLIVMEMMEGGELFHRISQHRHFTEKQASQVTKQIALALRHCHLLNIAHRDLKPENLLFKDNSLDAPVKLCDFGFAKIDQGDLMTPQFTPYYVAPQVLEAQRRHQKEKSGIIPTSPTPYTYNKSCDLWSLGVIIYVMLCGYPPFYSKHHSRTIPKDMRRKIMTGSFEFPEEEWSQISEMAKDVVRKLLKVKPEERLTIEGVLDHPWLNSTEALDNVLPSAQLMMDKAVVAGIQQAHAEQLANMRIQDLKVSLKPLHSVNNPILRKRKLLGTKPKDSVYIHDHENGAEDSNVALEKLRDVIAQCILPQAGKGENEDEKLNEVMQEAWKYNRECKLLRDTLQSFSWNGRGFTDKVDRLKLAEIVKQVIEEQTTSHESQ
As to conditions: at 0.1 µM.

For assay [5], the target named is T1, MAP kinase-activated protein kinase 5 (Homo sapiens). As to conditions: at 1 µM.
Assay [6] addresses Serine/threonine-protein kinase SIK1 (Homo sapiens) (UniProt P57059). As to conditions: at 0.1 µM.
Assay [7] shares this target. The conditions noted are these: at 1 µM.
Assay [8] deals with Serine/threonine-protein kinase SIK2 (Homo sapiens) (UniProt Q9H0K1). As to conditions: at 0.1 µM.
Chain of Serine/threonine-protein kinase SIK2 (Homo sapiens) (Q9H0K1 whole entry, looked up): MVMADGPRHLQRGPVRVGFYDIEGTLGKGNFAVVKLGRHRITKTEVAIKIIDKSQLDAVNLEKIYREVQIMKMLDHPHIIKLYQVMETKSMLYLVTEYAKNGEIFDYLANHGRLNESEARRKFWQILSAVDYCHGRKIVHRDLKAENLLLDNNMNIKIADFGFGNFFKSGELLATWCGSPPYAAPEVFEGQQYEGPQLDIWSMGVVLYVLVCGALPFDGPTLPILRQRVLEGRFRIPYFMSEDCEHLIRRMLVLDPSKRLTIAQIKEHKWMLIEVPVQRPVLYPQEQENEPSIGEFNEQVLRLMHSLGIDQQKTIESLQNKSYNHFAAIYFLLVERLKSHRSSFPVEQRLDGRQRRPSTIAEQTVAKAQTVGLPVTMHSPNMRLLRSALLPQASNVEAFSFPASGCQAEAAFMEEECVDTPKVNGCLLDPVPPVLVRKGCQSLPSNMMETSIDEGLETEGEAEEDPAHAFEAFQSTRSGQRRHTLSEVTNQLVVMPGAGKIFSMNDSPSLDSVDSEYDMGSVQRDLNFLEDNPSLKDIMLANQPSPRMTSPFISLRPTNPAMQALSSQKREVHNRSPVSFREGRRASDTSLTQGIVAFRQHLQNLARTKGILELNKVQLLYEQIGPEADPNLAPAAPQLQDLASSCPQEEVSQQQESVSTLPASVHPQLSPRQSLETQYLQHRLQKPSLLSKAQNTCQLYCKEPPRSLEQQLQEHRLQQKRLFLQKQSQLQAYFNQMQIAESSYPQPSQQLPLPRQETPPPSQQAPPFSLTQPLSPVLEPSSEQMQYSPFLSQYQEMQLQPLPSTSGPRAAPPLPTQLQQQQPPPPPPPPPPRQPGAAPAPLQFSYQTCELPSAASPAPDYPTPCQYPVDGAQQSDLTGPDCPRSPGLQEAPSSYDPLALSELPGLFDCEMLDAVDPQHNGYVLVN
The target is the same in assay [9]. The conditions noted are these: at 1 µM.
For assay [10], the target named is T2, Serine/threonine-protein kinase TBK1 (Homo sapiens) (UniProt Q9UHD2).
T2 sequence (whole entry): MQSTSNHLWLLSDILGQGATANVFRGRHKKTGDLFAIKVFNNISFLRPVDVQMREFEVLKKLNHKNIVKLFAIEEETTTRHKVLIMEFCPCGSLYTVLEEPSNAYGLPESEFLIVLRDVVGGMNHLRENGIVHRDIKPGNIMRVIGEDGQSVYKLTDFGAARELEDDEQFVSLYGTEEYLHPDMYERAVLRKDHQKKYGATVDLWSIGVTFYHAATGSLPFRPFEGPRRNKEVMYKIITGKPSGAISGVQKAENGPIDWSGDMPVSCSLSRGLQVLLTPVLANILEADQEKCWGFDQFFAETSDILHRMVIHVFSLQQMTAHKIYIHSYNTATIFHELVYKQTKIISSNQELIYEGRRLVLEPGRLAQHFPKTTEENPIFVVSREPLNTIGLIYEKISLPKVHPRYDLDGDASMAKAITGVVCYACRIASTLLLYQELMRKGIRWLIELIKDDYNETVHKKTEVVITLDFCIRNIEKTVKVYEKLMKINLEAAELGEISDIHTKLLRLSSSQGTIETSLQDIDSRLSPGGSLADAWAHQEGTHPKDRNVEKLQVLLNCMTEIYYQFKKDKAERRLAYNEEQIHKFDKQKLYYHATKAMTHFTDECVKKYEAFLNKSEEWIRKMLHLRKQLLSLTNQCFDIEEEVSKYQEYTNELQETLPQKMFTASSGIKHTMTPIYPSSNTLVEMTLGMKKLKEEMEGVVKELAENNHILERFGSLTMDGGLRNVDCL
The conditions noted are these: at 0.1 µM.

The target in assay [11] is T2, Serine/threonine-protein kinase TBK1 (Homo sapiens). The conditions noted are these: at 1 µM.
Assay [12] has as its target T3, Testis-specific serine/threonine-protein kinase 1 (Homo sapiens) (UniProt Q9BXA7).
T3 sequence (whole entry): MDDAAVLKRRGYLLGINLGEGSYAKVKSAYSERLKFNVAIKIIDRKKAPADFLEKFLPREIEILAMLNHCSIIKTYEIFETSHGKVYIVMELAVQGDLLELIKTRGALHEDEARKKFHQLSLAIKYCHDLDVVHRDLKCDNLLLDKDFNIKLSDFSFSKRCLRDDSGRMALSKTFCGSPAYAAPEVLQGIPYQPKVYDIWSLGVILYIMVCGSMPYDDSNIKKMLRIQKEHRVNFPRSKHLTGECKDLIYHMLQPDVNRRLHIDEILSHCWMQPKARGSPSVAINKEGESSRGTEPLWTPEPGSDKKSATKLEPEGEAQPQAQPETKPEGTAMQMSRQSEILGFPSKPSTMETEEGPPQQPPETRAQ
The conditions noted are these: at 0.1 µM.

In assay [13] the target is T3, Testis-specific serine/threonine-protein kinase 1 (Homo sapiens). As to conditions: at 1 µM.
The target of assay [14] is T4, Testis-specific serine/threonine-protein kinase 2 (Homo sapiens) (UniProt Q96PF2).
T4 sequence (whole entry): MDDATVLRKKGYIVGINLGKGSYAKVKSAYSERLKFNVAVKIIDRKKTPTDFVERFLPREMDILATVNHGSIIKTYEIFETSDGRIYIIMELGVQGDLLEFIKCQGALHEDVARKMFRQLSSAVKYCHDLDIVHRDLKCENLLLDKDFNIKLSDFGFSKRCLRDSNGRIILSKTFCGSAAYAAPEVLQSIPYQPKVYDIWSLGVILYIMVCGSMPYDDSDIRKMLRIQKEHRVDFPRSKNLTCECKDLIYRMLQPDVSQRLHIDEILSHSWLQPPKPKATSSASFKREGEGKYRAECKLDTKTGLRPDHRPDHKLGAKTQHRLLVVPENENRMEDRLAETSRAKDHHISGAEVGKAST
As to conditions: at 0.1 µM.

The target of assay [15] is T4, Testis-specific serine/threonine-protein kinase 2 (Homo sapiens). The conditions noted are these: at 1 µM.
Assay [16] concerns the target Casein kinase I isoform alpha (Homo sapiens) (UniProt P48729). As to conditions: at 0.1 µM.
Assay [17] shares this target. As to conditions: at 1 µM.
Assay [18] has as its target Casein kinase I isoform gamma-1 (Homo sapiens) (UniProt Q9HCP0). As to conditions: at 0.1 µM.
Assay [19] has the same target. As to conditions: at 1 µM.
Assay [20] deals with Casein kinase I isoform gamma-2 (Homo sapiens) (UniProt P78368). The conditions noted are these: at 0.1 µM.
Chain of Casein kinase I isoform gamma-2 (Homo sapiens) (P78368 whole entry, looked up, canonical isoform): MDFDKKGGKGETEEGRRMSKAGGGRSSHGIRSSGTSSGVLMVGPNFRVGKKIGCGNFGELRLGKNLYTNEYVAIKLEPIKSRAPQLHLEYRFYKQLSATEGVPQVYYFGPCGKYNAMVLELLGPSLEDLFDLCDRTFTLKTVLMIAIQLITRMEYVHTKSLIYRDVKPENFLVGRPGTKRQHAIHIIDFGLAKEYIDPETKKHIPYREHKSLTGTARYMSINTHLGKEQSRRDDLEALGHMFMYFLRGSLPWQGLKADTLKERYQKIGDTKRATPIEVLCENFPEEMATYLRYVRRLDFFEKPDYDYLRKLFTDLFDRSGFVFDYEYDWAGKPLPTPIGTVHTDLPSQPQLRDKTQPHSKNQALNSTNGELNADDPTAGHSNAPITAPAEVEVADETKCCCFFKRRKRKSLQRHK

Chain of Serine/threonine-protein kinase SIK1 (Homo sapiens) (P57059 whole entry): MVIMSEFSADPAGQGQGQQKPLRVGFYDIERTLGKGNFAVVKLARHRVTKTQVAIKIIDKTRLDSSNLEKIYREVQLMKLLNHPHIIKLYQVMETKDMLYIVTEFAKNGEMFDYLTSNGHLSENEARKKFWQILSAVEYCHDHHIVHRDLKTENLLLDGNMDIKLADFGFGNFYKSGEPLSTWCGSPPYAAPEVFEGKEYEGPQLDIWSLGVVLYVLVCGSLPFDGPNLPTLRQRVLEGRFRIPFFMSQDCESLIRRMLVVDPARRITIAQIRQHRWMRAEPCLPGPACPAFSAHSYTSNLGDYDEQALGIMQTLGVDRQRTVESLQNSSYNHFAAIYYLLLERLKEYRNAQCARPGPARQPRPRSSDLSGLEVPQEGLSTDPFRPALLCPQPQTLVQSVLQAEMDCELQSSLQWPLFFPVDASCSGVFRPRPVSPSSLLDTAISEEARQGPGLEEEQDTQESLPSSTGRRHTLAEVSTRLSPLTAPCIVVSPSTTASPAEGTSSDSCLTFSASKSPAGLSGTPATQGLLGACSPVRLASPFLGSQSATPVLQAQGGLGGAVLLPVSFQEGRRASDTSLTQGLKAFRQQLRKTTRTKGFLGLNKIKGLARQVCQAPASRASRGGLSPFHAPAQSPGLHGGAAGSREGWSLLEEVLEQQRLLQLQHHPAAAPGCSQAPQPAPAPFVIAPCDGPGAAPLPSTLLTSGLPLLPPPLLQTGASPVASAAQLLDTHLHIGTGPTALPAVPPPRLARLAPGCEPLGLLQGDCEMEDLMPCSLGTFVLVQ
Chain of Casein kinase I isoform alpha (Homo sapiens) (P48729 2-337 limits assumed): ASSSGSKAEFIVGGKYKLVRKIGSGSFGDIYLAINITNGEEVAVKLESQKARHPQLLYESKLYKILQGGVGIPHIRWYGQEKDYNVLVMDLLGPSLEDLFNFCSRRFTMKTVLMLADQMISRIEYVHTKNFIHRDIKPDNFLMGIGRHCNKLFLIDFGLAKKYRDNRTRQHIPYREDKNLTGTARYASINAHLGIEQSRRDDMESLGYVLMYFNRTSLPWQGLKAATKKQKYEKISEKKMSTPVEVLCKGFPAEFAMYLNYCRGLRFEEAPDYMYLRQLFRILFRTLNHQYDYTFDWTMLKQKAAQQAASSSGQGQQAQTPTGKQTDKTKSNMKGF
Chain of Casein kinase I isoform gamma-1 (Homo sapiens) (Q9HCP0 whole entry, looked up, canonical isoform): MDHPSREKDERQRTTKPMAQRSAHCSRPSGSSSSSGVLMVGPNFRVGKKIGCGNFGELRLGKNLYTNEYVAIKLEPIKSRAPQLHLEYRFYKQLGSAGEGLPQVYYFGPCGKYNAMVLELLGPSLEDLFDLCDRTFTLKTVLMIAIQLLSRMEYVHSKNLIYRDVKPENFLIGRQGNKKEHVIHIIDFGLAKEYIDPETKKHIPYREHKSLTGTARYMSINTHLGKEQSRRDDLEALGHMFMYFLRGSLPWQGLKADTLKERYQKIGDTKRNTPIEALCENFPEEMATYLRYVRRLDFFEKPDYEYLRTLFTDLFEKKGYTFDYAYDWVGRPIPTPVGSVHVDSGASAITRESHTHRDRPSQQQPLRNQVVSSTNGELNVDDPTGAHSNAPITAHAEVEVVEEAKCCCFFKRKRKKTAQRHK
Chain of Serine/threonine-protein kinase pim-2 (Homo sapiens) (Q9P1W9 whole entry, looked up): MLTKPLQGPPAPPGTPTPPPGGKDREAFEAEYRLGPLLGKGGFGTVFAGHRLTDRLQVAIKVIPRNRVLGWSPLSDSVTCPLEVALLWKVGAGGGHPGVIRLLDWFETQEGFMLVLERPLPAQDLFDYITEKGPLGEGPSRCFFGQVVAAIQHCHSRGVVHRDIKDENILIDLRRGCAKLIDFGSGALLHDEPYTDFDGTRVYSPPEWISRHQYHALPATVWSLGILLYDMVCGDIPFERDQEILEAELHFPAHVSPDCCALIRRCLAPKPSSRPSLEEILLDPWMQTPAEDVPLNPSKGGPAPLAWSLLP

With `CS(=O)(=O)CCNCc1coc(-c2ccc3ncnc(Nc4ccc(OCc5ccccc5)cc4)c3c2)c1`, the inhibition is 0.48% in assay [1]; 1.2% in assay [2]; 3.43% in [3]; 1.41% in assay [4]; 1.21% in assay [5]; 1.7% in [6]. Moreover, the inhibition in assay [7] was 8.27%; in assay [8], -0.18%; in [9], 5.7%; in [10], 2.64%; in assay [11], 2.44%; in assay [12], 1.84%. For the same compound, the inhibition in [13] is 3.84%; in [14], 2.99%; in assay [15] it was 2.93%; in assay [16] it was 1.56%; in assay [17], 4.42%; in assay [18], 1.97%. The inhibition in [19] turned out to be 2.4%; in assay [20] it was 1.63%.
For the compound `COc1cc(/C=N/Nc2ncnc3[nH]ncc23)ccc1O`, the inhibition in assay [1] amounted to 4.24%; in [2] it was 2.9%; in assay [3], 21.5%; in assay [4], 1.2%; in [5] it was 2.2%; in assay [6], 2.8%. The inhibition is 26.7% in [7]; 8.34% in assay [8]; 33.1% in assay [9]; 4.18% in [10]; 21.1% in [11]; 4.57% in [12]. Further, the inhibition in assay [13] is 11.6%; in assay [14] it was 3.14%; in [15] it was 1.44%; in assay [16], 3.78%; in assay [17], 13.7%; in [18], 3.68%. The inhibition is 19% in assay [19] and 4.88% in assay [20].
For the compound `CC1=C(C(=O)Nc2cc(Cl)c3[nH]ncc3c2)C(c2ccc(C(F)(F)F)cc2)CC(=O)N1` (stereo not given), the inhibition in assay [1] was -0.24%; in assay [2], -0.23%; in assay [3] it was -0.25%; in assay [4] it was 1.37%; in [5] it was 2.73%; in assay [6], 4.89%. In addition, the inhibition amounted to 8.58% in assay [7]; 4.56% in [8]; 11.8% in assay [9]; 2.77% in assay [10]; 3.48% in assay [11]; 3.52% in assay [12]. Further, the inhibition in assay [13] was found to be 3.9%; in [14] it was 2.37%; in [15] it was 1.37%; in assay [16], 1.86%; in [17] it was 2.49%; in [18] it was 2.91%. Also, the inhibition came to 3.25% in assay [19] and 2.31% in assay [20].
Consider `CN(C)CCOc1ccc(-c2nc(-c3ccncc3)c(-c3ccc4c(c3)CC/C4=N\O)[nH]2)cc1`, for which the inhibition in [1] was 0.05%; in [2], -0.36%; in assay [3], 2.58%; in assay [4], 1.42%; in [5], 1.59%; in assay [6], 2.53%. Also, the inhibition in assay [7] stood at 3.64%; in assay [8], 6.15%; in assay [9], 2.63%; in [10], 1.69%; in assay [11], 3.98%; in assay [12], 1.85%. For the same compound, the inhibition in [13] stood at 2.25%; in [14], 3.34%; in assay [15], 2.43%; in assay [16], 3.41%; in assay [17], 7.2%; in [18] it was 2.51%. The inhibition came out at 4.6% in assay [19] and 2.26% in assay [20].
As to `CC(C)COC(=O)c1ccc2c(c1)/C(=C/Nc1ccc(S(N)(=O)=O)cc1)C(=O)N2`, the inhibition is 5.85% in assay [1]; 8.76% in [2]; 48.8% in [3]; -0.6% in [4]; 1.18% in assay [5]; 2.01% in [6]. Also, the inhibition was 72.2% in [7]; 4.76% in [8]; 39.7% in assay [9]; 38.1% in assay [10]; 82.9% in assay [11]; 11.4% in assay [12]. The inhibition was 50.2% in [13]; -0.78% in [14]; 0.83% in assay [15]; -2% in [16]; 1.61% in [17]; -1.63% in [18]. For the same compound, the inhibition in [19] was 7.57%; in assay [20], -1.09%.
Turning to `CCn1cc(-c2ccnc3[nH]ccc23)c(-c2cccc(NC(=O)Nc3ccc(OCc4ccccc4)cc3)c2)n1`, the inhibition in assay [1] is 0.13%; in assay [2], -0.81%; in assay [3], -1.13%; in assay [4] it was -0.44%; in [5], -0.98%; in [6] it was 1.1%. In addition, the inhibition was 3.35% in assay [7]; -4.91% in [8]; -0.71% in [9]; -0.45% in [10]; -0.26% in assay [11]; 1.75% in assay [12]. The inhibition in [13] is 1.5%; in assay [14] it was -0.38%; in assay [15] it was -0.63%; in [16], -1.12%; in assay [17] it was -1.47%; in [18], 1%. Moreover, the inhibition was determined as 1.59% in [19] and 0.29% in assay [20].

The inhibition is the change of the read-out against control, counted positive when it falls.
